Screens from PubChem BioAssay.
EBNA-1 inh: blocks EBNA-1 binding to DNA; hit rate 0.34% among 300,000; EBNA-1 DNA binding, fluorescence polarization; AID 1950; inhibition, % at 14.8 µM; in the data active = inhibition above about 28%
LANA-H2A inh: blocks KSHV LANA binding to histone H2A/H2B. inhibition, % (test concentration not listed). cell-free LANA-H2A/H2B peptide, fluorescence polarization. AID 2629. Q9QR71. hit rate 0.6% among 320,000; in the data active = inhibition mostly above about 10%, no sharp cut-off; inactive = mostly below about 6.7%
LYPLA1 inh: counter-screen for PME1 inhibitors: inhibitors of human LYPLA1 | recombinant LYPLA1, FP-Rh probe fluorescence polarization | inhibition, % at 5.9 µM | hit rate 0.16% among 320,000;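 active = inhibition above the mean of all tested compounds plus 3 SD, set per campaign, cut at about 14% in these data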;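 also: inhibitors block serine hydrolase probe labeling of LYPLA1 so polarization falls; 0% = enzyme with DMSO and 100% = wells lacking LYPLA1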
ZTA DNA inh: counter-screen for EBNA-1 inhibitors: inhibitors of Epstein-Barr virus ZTA; ZTA-DNA binding, fluorescence polarization; inhibition, % at 11 µM; hit rate 0.15% among 320,000; AID 2234; in the data active = inhibition above about 33%
LYPLA2 inh: counter-screen for PME1 inhibitors: inhibitors of human LYPLA2 | O95372 | recombinant LYPLA2, FP-Rh probe fluorescence polarization | inhibition, % at 5.9 µM | hit rate 0.38% among 320,000;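 active = inhibition above the screen-wide mean plus 3 SD, limit set per campaign, cut at about 26% in these data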;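 also: 0% = LYPLA2 with DMSO and 100% = wells lacking LYPLA2 enzyme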
LYPLA2 conf: LYPLA2 (human) inhibition, confirmation counter-screen; shares compounds with LYPLA2 inh; recombinant LYPLA2, FP-Rh probe fluorescence polarization; inhibition, % at 5.9 µM; hit rate 72% among 1,100;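 active = mean inhibition across replicates above the hit cutoff set in the primary screen, cut at about 26% in these data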;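 also: blocked labeling of the enzyme by serine hydrolase FP-Rh probe lowers polarization; 0% = enzyme with DMSO and 100% = wells lacking LYPLA2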
LYPLA2 ABPP: blocks human acyl-protein thioesterase 2 in gel ABPP | shares compounds with LYPLA2 inh | rhLYPLA2 in mouse brain proteome, gel ABPP FP-Rh | inhibition, % at 20 µM | hit rate 30% among 150;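 active = inhibition of LYPLA2 enzyme probe labeling above about 50%, limit read from the data; inactive = inhibition below that limit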;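 also: loss of FP-Rh probe labeling of the LYPLA2 gel band measured as band density; 0% = DMSO only control band and 100% = blank gel background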
An asterisk follows results filed as active; i = inactive; · = not tested or not shown. An excerpt weighted towards active compounds, which were near 1.4% of everything screened.

SMILES	EBNA-1 inh	LANA-H2A inh	LYPLA1 inh	ZTA DNA inh	LYPLA2 inh	LYPLA2 conf	others
CN(C(=O)COC(=O)c1ccc(F)c(S(=O)(=O)N2CCOCC2)c1)C1CCS(=O)(=O)C1 (stereo unspecified)	0.3	-5.6	-1.7	-10.4	1.7	·
O=C(Nc1ccc(S(=O)(=O)N2CCOCC2)cc1)c1cc(S(=O)(=O)N2CCOCC2)ccc1Cl	-1.3	6.6	7.7	1.0	39.5*	38.5*
Clc1ccc(Oc2cccc(/C=N/n3cnnc3)c2)cc1	-5.5	1.2	8.9	-2.5	36.9*	31.5*
O=C(Nc1ccccc1C(=O)Nc1ccccc1)c1ccccc1F	1.0	-3.3	-0.7	5.8	-3.0	·
Cc1cc(C(=O)OCC(=O)c2cccs2)c2ccccc2n1	-4.5	2.2	-1.6	-5.2	31.0*	42.7*
C/C(=N/NC(=O)CCC(=O)Nc1ccc(Br)cc1)c1ccc(Br)cc1	4.5	0.8	7.3	-8.6	8.2	·
CC(C)c1ccc(NC(=O)c2ccc3c(c2)C(=O)N(Cc2cccnc2)C3=O)cc1	-6.3	0.7	-0.5	-14.8	51.0*	53.2*	LYPLA2 ABPP=26.0
NS(=O)(=O)c1ccc(N/N=C/c2ccccc2Br)cc1	15.5	1.7	7.8	13.4	1.1	·
O=C(CSc1n[nH]c(-c2ccncc2)n1)Nc1ccccc1	-9.3	-6.7	-1.4	4.9	0.1	·
COC(=O)CNC(=O)c1sc2ncn(CC(=O)Nc3ccc(C)c(Cl)c3)c(=O)c2c1C	3.4	-1.7	-9.4	-3.6	39.5*	46.1*
CCCCCCCCCC(=O)Nn1cnc2ccccc2c1=O	1.8	-7.3	1.7	10.6	70.9*	75.0*	LYPLA2 ABPP=52.0*
NC1=NC(=Nc2cccc(S(=O)(=O)N3CCOCC3)c2)c2ccccc21	-7.6	-11.9	-0.3	10.8	1.0	·
CC(=O)c1ccc(N2CCN(C(=O)C3CCN(S(=O)(=O)c4cccs4)CC3)CC2)cc1	0.0	0.4	4.2	-9.3	28.7*	29.2*
CN(Cc1nc(-c2ccncc2)no1)S(=O)(=O)c1ccc(Br)cc1	-0.1	5.3	5.3	-11.5	37.2*	35.5*
CC(=C/c1ccc(C(C)C)cc1)/C=N/NC(=O)Cn1nnnc1N	-7.8	7.0	1.1	-4.0	40.1*	39.8*
O=C(Cc1ccc([N+](=O)[O-])cc1)N1CCN(c2ccc([N+](=O)[O-])cc2)CC1	-3.3	1.3	6.4	13.2	69.1*	69.4*	LYPLA2 ABPP=70.0*
O=C(Cn1c2ccccc2c2nc3n(c(=O)c21)CCS3)Nc1ccccc1C(F)(F)F	-8.9	-43.5	-4.3	2.3	-5.8	·
CSc1ncccc1C(=O)OCC(=O)c1ccc(S(=O)(=O)N2CCCCC2)cc1	4.3	0.2	0.0	-8.4	30.8*	31.9*
CCc1ccc(OCC(O)CN2CCC(CN3C(=O)c4cccc5cccc(c45)C3=O)CC2)cc1 (stereo unspecified)	0.2	-7.0	-2.9	2.9	29.2*	29.2*
O=C(Nc1cccnc1)c1cc(-c2ccccc2O)on1	1.7	-4.6	-3.1	7.5	1.7	·
COc1ccc(N2CCN(C(=O)C3CCN(S(=O)(=O)c4ccccc4)CC3)CC2)cc1	6.6	-3.5	-1.9	15.9	37.5*	44.1*
N=c1c(C(=O)NCC2CCCO2)cc2c(=O)n3ccccc3nc2n1Cc1ccccc1Cl (stereo unspecified)	-20.5	3.1	-0.1	-12.0	4.2	·
Cc1nn(-c2ccccc2)c(C)c1C(=O)OCC(=O)Nc1ccccc1	·	4.3	3.1	3.8	39.0*	25.2
Cc1ccc(CCNC(=O)C2CCC(=O)N(Cc3ccccc3F)C2)o1 (stereo unspecified)	4.7	1.1	3.1	-4.2	0.5	·
O=C(c1cc(COc2ccc(F)cc2F)on1)N1C[C@H]2CC[C@H]1C2	-2.0	-2.9	2.4	0.4	26.9*	0.6
SMILES	EBNA-1 inh	LANA-H2A inh	LYPLA1 inh	ZTA DNA inh	LYPLA2 inh	LYPLA2 conf	others
O=C(N1CCOCC1)N1CCN(CC(O)COc2ccc3ccccc3c2)CC1 (stereo unspecified)	-12.0	-4.7	1.1	-3.9	-1.9	·
CCCCN(C(=O)c1cc(-c2ccco2)nc2ccccc12)c1c(N)n(CCCC)c(=O)[nH]c1=O	14.1	-3.9	-3.0	0.4	-5.2	·
COc1ccc(S(=O)(=O)N(C)c2ccc(C(=O)Nc3c(C)n(C)n(-c4ccccc4)c3=O)cc2)cc1	3.2	0.0	2.4	9.2	4.5	·
CC[C@@]1(O)C(=O)OCc2c1cc1n(c2=O)Cc2cc3c(N)cccc3nc2-1	15.5	-1.3	-1.4	9.5	-2.4	·
O=C(CSc1ccc(Cl)cc1)N1CCN(c2ccc([N+](=O)[O-])cc2Cl)CC1	8.0	-0.9	1.4	-13.2	30.6*	10.2
O=C(CN(C(=O)c1csnn1)c1cccc(Cl)c1)NC1CCCCC1	3.5	1.0	3.4	0.3	3.9	·
N#Cc1cc([N+](=O)[O-])ccc1Oc1ccc(-c2nnco2)cc1	1.0	-0.7	9.5	-9.6	29.8*	20.5
COc1ccccc1NC(=O)NCCN1CCN(c2cccc(Cl)c2)CC1	-7.7	3.2	5.8	-10.9	43.0*	31.8*
C[C@H](CO)N1C[C@H](C)[C@@H](CN(C)C(=O)Nc2ccccc2)Oc2ccc(NC(=O)Nc3ccccc3)cc2C1=O	·	-367.0	·	·	·	·
COc1cc([N+](=O)[O-])ccc1NC(=O)CCS(=O)(=O)c1ccc2c(c1)n(C)c(=O)c(=O)n2C	-4.7	1.3	-0.5	-4.1	-4.3	·
O=C(Nc1ccncc1)c1cc(S(=O)(=O)N2CCOCC2)ccc1Cl	-2.0	0.5	-3.6	0.7	6.0	·
O=C(NCCCN1CCOCC1)/C(=C/c1cccnc1)NC(=O)c1ccccc1	-2.4	2.3	-0.2	-2.8	1.0	·
O=C(CSc1nccn1Cc1ccccc1)NC1CCCC1	-1.1	-4.9	-4.0	3.8	1.5	·
O=C(CSc1nnnn1-c1ccc(F)cc1)Nc1ccccc1F	·	-7.4	·	·	·	·
O=C(c1cc(-c2ccc3c(c2)OCO3)on1)N1CCN(c2ccccc2)CC1	-1.9	6.2	6.5	-23.3	27.5*	15.6
COc1ccc(-c2cc(C)no2)cc1S(=O)(=O)N1CCN(c2cccc(C)c2)C(C)C1 (stereo unspecified)	-17.1	-0.2	-3.8	1.7	31.7*	31.5*
